From the supplement of paper PMC11001985

compound: C#CCNC(=O)CCSSCCC(=O)NCCc1ccc(C=O)c(C=O)c1; test: lysine labeling ratio R10:1 (500 µM / 50 µM probe), SILAC-ABPP in living cells; higher = lower intrinsic lysine reactivity toward the probe, active = 2 or less; details: HeLa; probe concentrations 500 vs 50 µM
How it was run: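 Living SILAC light and heavy HeLa cells in PBS at room temperature were treated with an alkyne-tagged, disulfide-linked lysine probe at 50 µM or 500 µM, with forward and reverse label swaps. The mixed lysates were clicked to biotin-azide, digested with trypsin, captured on neutravidin, released with DTT, alkylated and run by LC-MS/MS on a TIMS-TOF Pro. R for each lysine is the filtered median high-probe/low-probe MS1 peptide ratio, taken again as the median over forward and reverse replicates. Any value above 20 is set to 20.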

Chain of UniProt Q04721 (Q04721 whole entry): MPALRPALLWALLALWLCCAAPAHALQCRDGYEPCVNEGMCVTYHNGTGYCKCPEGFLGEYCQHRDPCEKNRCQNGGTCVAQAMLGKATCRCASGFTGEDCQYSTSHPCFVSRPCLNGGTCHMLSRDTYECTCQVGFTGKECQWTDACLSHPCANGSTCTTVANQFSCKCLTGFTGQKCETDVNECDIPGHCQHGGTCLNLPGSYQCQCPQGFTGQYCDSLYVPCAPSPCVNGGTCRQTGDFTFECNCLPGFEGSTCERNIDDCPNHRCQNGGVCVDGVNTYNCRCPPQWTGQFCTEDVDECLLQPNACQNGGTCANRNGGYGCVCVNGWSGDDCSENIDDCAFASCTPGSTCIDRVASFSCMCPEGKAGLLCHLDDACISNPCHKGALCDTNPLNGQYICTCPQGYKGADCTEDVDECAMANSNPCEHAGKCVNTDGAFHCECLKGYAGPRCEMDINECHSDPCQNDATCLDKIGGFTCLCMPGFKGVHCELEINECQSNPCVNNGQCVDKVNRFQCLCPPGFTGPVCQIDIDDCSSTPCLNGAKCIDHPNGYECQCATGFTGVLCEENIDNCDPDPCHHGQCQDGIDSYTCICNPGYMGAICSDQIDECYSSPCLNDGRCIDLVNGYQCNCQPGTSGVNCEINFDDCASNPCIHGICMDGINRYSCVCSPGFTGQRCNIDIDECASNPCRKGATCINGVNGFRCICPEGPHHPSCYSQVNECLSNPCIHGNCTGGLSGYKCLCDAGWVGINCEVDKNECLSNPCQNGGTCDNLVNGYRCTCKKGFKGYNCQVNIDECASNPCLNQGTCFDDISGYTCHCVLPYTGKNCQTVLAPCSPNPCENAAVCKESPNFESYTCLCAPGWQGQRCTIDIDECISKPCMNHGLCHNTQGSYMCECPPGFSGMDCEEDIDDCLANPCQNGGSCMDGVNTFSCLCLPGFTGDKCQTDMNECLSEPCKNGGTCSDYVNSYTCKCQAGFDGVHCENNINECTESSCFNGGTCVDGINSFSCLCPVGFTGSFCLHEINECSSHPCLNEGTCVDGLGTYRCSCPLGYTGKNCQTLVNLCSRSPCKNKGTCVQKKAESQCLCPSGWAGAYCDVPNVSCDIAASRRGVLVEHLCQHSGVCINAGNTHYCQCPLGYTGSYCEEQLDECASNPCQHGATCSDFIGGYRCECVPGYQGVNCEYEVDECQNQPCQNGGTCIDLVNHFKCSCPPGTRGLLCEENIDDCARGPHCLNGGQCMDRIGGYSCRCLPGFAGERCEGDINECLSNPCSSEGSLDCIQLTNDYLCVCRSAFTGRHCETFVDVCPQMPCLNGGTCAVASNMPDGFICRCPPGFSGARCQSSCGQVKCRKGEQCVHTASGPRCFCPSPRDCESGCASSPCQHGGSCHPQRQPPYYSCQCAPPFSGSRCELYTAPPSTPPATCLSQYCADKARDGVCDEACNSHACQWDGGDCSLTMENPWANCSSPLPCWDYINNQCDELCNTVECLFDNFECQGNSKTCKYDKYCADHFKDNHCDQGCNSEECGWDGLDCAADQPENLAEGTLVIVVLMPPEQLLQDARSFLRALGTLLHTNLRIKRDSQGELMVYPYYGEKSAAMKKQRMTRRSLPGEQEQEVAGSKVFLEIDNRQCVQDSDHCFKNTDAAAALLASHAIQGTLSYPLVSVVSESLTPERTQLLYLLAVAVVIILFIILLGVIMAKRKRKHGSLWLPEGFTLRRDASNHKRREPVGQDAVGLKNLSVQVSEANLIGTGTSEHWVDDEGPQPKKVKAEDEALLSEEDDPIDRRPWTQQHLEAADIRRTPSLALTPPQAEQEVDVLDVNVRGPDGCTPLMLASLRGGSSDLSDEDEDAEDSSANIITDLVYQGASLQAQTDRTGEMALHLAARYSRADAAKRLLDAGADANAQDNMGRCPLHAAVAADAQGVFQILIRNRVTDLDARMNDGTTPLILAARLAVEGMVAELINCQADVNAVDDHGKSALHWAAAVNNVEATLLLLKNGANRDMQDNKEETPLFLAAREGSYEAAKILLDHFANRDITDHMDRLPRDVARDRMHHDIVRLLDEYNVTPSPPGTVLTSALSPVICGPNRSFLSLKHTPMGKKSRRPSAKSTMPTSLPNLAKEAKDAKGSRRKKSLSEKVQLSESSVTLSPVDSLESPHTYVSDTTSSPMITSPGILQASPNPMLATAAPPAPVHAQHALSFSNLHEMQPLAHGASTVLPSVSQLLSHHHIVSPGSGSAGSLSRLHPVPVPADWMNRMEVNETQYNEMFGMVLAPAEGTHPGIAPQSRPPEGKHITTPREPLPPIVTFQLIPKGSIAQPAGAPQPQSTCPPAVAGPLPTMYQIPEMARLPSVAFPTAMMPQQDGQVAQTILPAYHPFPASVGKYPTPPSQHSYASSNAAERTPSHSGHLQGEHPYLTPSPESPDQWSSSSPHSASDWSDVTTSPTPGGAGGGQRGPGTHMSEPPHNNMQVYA
Chain of UniProt Q12906 (Q12906 whole entry): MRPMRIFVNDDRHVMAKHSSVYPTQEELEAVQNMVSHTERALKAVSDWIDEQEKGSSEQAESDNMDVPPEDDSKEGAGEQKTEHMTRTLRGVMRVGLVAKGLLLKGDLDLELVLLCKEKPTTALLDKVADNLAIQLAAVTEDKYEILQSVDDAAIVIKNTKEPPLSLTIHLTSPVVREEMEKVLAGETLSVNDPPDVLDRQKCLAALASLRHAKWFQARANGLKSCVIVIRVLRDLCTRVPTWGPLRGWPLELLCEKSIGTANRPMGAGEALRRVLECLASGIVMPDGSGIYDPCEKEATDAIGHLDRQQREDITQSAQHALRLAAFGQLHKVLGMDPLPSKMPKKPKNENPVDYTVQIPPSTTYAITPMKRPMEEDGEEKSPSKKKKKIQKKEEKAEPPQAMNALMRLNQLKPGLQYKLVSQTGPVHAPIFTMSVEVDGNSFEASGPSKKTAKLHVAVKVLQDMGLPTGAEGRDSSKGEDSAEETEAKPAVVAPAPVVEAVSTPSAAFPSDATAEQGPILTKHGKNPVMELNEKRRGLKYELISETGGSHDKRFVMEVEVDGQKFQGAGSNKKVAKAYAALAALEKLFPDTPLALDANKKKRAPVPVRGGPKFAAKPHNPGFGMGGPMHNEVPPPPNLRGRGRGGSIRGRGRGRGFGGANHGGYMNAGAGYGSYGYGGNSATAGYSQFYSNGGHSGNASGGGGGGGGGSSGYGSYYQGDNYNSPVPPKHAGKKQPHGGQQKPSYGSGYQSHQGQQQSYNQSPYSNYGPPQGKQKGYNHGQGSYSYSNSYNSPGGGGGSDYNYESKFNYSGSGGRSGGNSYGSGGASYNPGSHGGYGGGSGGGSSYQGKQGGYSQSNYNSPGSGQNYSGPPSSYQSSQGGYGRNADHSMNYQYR
Chain of UniProt P46940 (P46940 whole entry): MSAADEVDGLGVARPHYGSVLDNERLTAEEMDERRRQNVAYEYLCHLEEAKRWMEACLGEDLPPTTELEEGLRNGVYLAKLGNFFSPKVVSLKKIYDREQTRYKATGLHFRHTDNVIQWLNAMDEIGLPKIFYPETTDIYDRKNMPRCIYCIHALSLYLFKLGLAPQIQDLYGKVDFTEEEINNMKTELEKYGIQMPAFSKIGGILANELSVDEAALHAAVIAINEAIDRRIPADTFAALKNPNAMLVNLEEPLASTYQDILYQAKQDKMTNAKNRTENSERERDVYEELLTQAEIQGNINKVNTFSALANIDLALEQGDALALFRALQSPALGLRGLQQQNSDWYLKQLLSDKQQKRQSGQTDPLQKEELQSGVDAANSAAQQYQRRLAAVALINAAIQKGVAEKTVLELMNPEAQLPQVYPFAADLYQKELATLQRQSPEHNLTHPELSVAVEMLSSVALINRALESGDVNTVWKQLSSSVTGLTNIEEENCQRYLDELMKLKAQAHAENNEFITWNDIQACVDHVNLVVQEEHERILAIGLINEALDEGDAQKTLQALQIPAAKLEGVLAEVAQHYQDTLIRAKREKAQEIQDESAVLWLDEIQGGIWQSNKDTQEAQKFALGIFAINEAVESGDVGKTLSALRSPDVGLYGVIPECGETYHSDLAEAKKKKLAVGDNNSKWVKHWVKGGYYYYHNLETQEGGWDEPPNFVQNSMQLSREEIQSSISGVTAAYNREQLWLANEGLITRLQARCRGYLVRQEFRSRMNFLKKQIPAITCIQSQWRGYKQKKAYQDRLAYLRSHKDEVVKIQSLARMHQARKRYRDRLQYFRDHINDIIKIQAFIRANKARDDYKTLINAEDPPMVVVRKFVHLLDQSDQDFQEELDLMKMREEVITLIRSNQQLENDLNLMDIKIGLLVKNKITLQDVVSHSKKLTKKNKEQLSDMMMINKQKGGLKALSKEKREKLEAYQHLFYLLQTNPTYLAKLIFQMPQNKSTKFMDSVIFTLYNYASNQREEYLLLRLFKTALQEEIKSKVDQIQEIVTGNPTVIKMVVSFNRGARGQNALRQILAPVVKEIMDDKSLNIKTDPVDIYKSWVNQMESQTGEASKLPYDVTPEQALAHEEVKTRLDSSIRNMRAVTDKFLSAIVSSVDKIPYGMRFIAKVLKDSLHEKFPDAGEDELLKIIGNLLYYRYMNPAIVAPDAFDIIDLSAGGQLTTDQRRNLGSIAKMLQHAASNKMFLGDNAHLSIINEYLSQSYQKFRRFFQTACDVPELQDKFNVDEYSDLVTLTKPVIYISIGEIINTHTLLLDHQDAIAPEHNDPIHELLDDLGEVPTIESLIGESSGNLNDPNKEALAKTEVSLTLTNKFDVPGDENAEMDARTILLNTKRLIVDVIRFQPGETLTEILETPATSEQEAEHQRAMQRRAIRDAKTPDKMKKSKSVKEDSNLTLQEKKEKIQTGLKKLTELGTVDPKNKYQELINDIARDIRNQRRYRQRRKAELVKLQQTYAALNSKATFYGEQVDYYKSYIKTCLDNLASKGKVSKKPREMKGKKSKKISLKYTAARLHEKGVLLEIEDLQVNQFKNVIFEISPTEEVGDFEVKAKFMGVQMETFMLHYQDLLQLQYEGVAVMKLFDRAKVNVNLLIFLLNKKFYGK
Chain of UniProt Q9UII2 (Q9UII2 whole entry): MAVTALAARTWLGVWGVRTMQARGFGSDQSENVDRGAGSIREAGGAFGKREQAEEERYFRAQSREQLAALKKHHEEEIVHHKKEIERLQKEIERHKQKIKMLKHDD

Lysine labeling ratio R10:1, inactive:
IQGAP1 (lysine site: K1128) (UniProt P46940) 2.31, UniProt P20591 (lysine site: K505) 2.52, SEMA3C (lysine site: K158) (UniProt Q99985) 5.63, HMGN2 (lysine site: K18) (UniProt P05204) 2.09, PFN1 (lysine site: K70) (UniProt P07737) 2.2, UniProt Q9UII2 (lysine site: K90) 6.67, HSPD1 (lysine site: K369) (UniProt P10809) 2.45, PSMC3 (lysine site: K372) (UniProt P17980) 2.19, NOTCH2 (lysine site: K1353) (UniProt Q04721) 7.44, PSMD7 (lysine site: K180) (UniProt P51665) 2.86, MSN (lysine site: K3) (UniProt P26038) 8.6, FASN (lysine site: K436) (UniProt P49327) 5.67, ILF3 (lysine site: K553) (UniProt Q12906) 4.76, MELTF (lysine site: K544) (UniProt P08582) 2.25

Lysine labeling ratio R10:1, active:
NUMA1 (lysine site: K1667) (UniProt Q14980) 0.807, UniProt P83881 (lysine site: K38) 1.61, TLN1 (lysine site: K1221) (UniProt Q9Y490) 1.89, UniProt Q9NYU2 (lysine site: K356) 1.45, PFAS (lysine site: K639) (UniProt O15067) 1.58, NOTCH2 (lysine site: K693) (UniProt Q04721) 1.5, ITGA6 (lysine site: K986) (UniProt P23229) 1.78, UniProt P26012 (lysine site: K515) 1.07, LRP1 (lysine site: K3910) (UniProt Q07954) 1.43
